Measurements from PubChem BioAssay AID2685 (National Center for Advancing Translational Sciences (NCATS), 2010).
Among all 320,000 compounds or so, about 2,100 (0.66%) were called active. Inconclusive results (about 53%) are left out. The call rests on the fitted dose curve; in most records, active means well fitted inhibition curve with a large enough effect in the signal ratio, with a control signal flat (not every such curve was filed as active); inconclusive means small, poorly fitted or top-dose-only effect, or effect the other way, or a change in a side signal; inactive means flat fitted curve, though single readings scatter; the % refers to the signal ratio. Only a selection was taken, and actives are over-represented in it overall.

assay: qHTS Assay for Lipid Storage Modulators in Drosophila S3 Cells; conditions: BODIPY lipid droplet fluorescence, 18-24 h, cells fed with added oleic acid; cell number change: measured here: cell count max response; series mostly up to 46.1 µM;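 on cell number change: cells counted by Cell Tracker Red CMTPX staining in the red channel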; on lipid storage change, negative = inhibition: on the % scale 0 is the no-effect control and ±100 the full control effect
Summary of the method: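 Drosophila S3 cells got compounds at several concentrations plus oleic acid (400 uM solution). Laser-scanning cytometry with 488 nm excitation read lipid droplets at 500-530 nm and cells at 575-640 nm. Percent activity was relative to 20 uM Triacsin C.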
Potency means the concentration at half of the fitted maximal effect.

Structure (SMILES)	Potency	cell number change [%]	lipid storage change, negative = inhibition
CCOC(=O)C1=C(COC(=O)/C=C/c2cc(OC)c(OC)c(OC)c2)NC(=O)NC1C (stereo not drawn)	18.4 µM (active)	4.86	
CC(C)C(c1nnnn1Cc1ccco1)N1CCC(C(N)=O)CC1 (stereo not drawn)	inactive	-12.1	
Cc1cc(Cl)c2oc(C(=O)N(C)CCc3cnn(C)c3)c(C)c2c1	inactive	-0.298	
COc1ccc2nc(/C=N/NC(=O)[C@H](CCSC)NC(=O)OC(C)(C)C)ccc2c1	inactive	13.4	
Cc1cccn2c(CN3CCCC(c4ccccc4)C3)c(C(=O)N3CCOCC3)nc12 (stereo not drawn)	inactive	-15.3	
COc1cccc(COC(=O)c2ccc3c(c2)NC(=O)C(C)S3)c1OC (stereo not drawn)	3.26 µM (active)		
CC(C)c1ccc2c(c1)C1Cc3ccccc3C1N2 (stereo not drawn)	9.2 µM (active)		
COC(=O)c1ccc(-c2ccc(/C=N/N3C(=O)C4C5C=CC(C6CC56)C4C3=O)o2)cc1 (stereo not drawn)	20.6 µM (active)	4.78	
Cc1ccc2[nH]c(=O)c(CN(CCCN(C)C)C(=S)NCCc3ccccc3)cc2c1	inactive	-4.82	
O=C(COc1ccc(S(=O)(=O)N2CCOCC2)cc1)Nc1ccccc1Cl	1.84 µM (active)	7.69	
CCOc1ccc(Cl)cc1S(=O)(=O)N1CCCC1	inactive	23.3	
COc1cc(/C=C/C(=O)c2ccc(NS(=O)(=O)c3ccc(C)cc3)cc2)cc(OC)c1O	inactive	-14.2	
CC(=O)N(/N=C1\Sc2ccccc2C1=O)c1ccccc1	inactive	-6.02	
CCCCCNC(=O)c1ccc2c(=O)n(CC3CCCO3)c(=S)[nH]c2c1 (stereo not drawn)	inactive	12.5	
Cc1ccc(NC(=O)c2ccccc2NS(=O)(=O)c2ccc(Cl)s2)cc1S(=O)(=O)N1CCOCC1	inactive	11.6	
Cc1cc[n+](-c2nc3ccccc3nc2[N-]S(=O)(=O)c2cccs2)cc1C	inactive	-0.563	
CCc1ccc(OCCNC(=O)c2ccc(S(=O)(=O)N(C)C)cc2)cc1	inactive	-5.09	
O=C(/C=C/c1ccc2c(c1)OCO2)Nc1nncs1	inactive	12.8	
CC(C(=O)NC1CCS(=O)(=O)C1)N1C(=O)/C(=C/c2ccc(Cl)cc2)SC1=S (stereo not drawn)	20.6 µM (active)	-12.5	
CCn1ccnc1CN1CCC(n2nccc2NC(=O)CCc2ccccc2)CC1	inactive	-1.05	
CC(NC(=O)c1ccccc1F)c1nnc(SCC(=O)NC2=NCCS2)n1C (stereo not drawn)	inactive	-19.7	
CC(=O)c1ccc(NC(=O)CCNC(=O)c2ccccc2Cl)cc1	inactive		
O=C(N/N=C/c1ccco1)C12CC3CC(CC(C3)C1)C2	inactive	-15.4	

Structure (SMILES)	Potency	cell number change [%]	lipid storage change, negative = inhibition
O=C(Nc1ccc2oc(-c3cccnc3)nc2c1)c1ccc([N+](=O)[O-])o1	3.66 µM (active)	-27.4	
O=C(NCCCc1ccccc1)C1CC(=O)N(c2ccc3c(c2)OCCO3)C1 (stereo not drawn)	inactive	12.6	
Cc1ccc(F)c(NC=C2C(=O)OC(C)(C)OC2=O)c1	inactive	-13.4	
COc1ccc(CNC(=O)c2cc(=O)c3cc(C)c(C)cc3o2)cc1	inactive	22.5	
Cc1csc(Sc2ccc([N+](=O)[O-])cc2C(=O)OCC(=O)NC(=O)NC(C)(C)C)n1	inactive		
CCOC(=O)C(NC(=O)N1CCCCC1)(c1ccccc1)C(F)(F)F (stereo not drawn)	inactive	-0.413	
O=[N+]([O-])c1cc(C(F)(F)F)ccc1NCCCCNS(=O)(=O)c1ccc(Cl)cc1	25.9 µM (active)	-16.8	
CCSc1nnc2nc3[nH]c4c(C)cccc4c3nn12	inactive	0.802	
CCN(C(=O)CCNC(=O)Cn1cnc2ccccc2c1=O)c1ccccc1F	inactive	-0.794	
Cc1cc2ncn(-c3ncnc4sc5c(c34)CCCC5)c2cc1C	inactive	8.27	
CN(Cc1c(F)cccc1Cl)C(=O)CNC(=O)c1cccs1	inactive	-5.78	
COc1cc(NC(=O)c2cccnc2)c(OC)cc1NC(=O)c1ccc(Br)cc1	inactive	15.3	
CCCCn1c(CCNC(=O)c2ccco2)nc2ccccc21	inactive	8.05	
CC1CCN(C(=O)c2cc(Cl)nc3ccccc23)CC1	inactive	-4.42	
O=C(Nc1cccc(NC(=O)c2ccco2)c1)c1ccc([N+](=O)[O-])cc1	inactive	3.56	
Cc1cc(C(=O)NC2CCC(C)CC2)c(C)o1 (stereo not drawn)	inactive	-8.31	
NC(=O)c1nsc(C(=O)N(CC(=O)NC2CCCC2)c2cnc3ccccc3c2)c1N	inactive	-18	
CCc1cc(=O)oc2cc(C)cc(OCC(=O)NCCCn3ccnc3)c12	inactive	8.87	
Nc1cccc2c1C(=O)N(C(=O)/C=C/c1cccc(F)c1)C2=O	inactive	-23.5	
CCOC(=O)C(NC(=O)Nc1ccc(O)cc1)(c1ccccc1)C(F)(F)F (stereo not drawn)	inactive	14.8	
CC(C)=C1C2CCC1C(C(=O)Nc1cc(C)cc(C)c1)C2C(=O)O (stereo not drawn)	inactive	13.2	
CC(=O)Nc1ccc(S(=O)(=O)Nc2ncccn2)cc1	inactive	3.3	
COc1cc(C(=O)N2CCN(C)CC2)cc(OC)c1OC	inactive	-9.94	

Structure (SMILES)	Potency	cell number change [%]	lipid storage change, negative = inhibition
CCC(NC(=O)Nc1nnc(C(F)(F)F)s1)(C(F)(F)F)C(F)(F)F	16.4 µM (active)	-12.6	
CCOC1=C/C(=C/c2c(N)n3nc(CC(=O)N4CCCC4)sc3nc2=O)C=CC1=O	inactive	-5.2	
O=C(CNS(=O)(=O)c1ccccc1)OCC(=O)c1ccc(F)cc1	inactive	14.3	
CCOc1ccc(-n2c(SCC(=O)NCc3ccco3)nnc2-c2c[nH]c3ccccc23)cc1	inactive		
CC1=NN(Cc2ccccc2)C(=O)C1	inactive	11.6	
CCC(=O)Nc1ccc(-c2nnc(SCC(=O)Nc3nccs3)n2C)cc1	inactive	0.852	
CC(C)(C)C1C/C(=C/c2ccco2)C(=O)/C(=C/c2ccco2)C1 (stereo not drawn)	10.3 µM (active)	-6.47	
Cn1cncc1C#Cc1ccc2cc(CCO)oc(=O)c2c1	1.3 µM (active)	17.2	
NC(=O)C(Cc1ccccc1)N1C(=O)c2ccccc2C1=O (stereo not drawn)	inactive	-7.43	
CCC(Sc1nnc(C)s1)C(=O)Nc1nccs1 (stereo not drawn)	inactive	-15.3	
O=C(COC(=O)COc1ccc2c(c1)CCC2)Nc1ccccc1	inactive	-5.42	
CC(=O)N1N=C(c2cccc(NS(=O)(=O)c3ccc(C)cc3)c2)CC1c1ccco1 (stereo not drawn)	inactive	-6.11	
Cc1cc(NC(=O)C(C)SCC(=O)OC(C)C(=O)Nc2ccccc2C)no1 (stereo not drawn)	inactive	31.1	
COc1cc(N)c(Br)cc1C(=O)O	inactive		
CCOC(=O)N1CCN(C2=C(NS(=O)(=O)c3ccc(NC(C)=O)cc3)C(=O)c3ccccc3C2=O)CC1	18.4 µM (active)	-22.6	
CN(C)C(=O)Cn1cc(S(=O)(=O)Cc2ccccc2)c2ccccc21	0.651 µM (active)	-2.09	
COC(=O)c1c(N)sc(C(=O)N2CCOCC2)c1C	inactive	8.28	
Cc1ccc(C)c(S(=O)(=O)N2CCN(C(=O)c3cccn3C)CC2)c1	inactive	-13.9	
O=C(c1ccc(N2CCN(C(=O)c3ccccc3Br)CC2)cc1)c1cccc(F)c1	inactive	-10.8	
Cc1ccc(C)c(N(CC(=O)NC2CCCCC2)C(=O)c2snc(C(N)=O)c2N)c1	inactive	-26.2	
O=C(Nc1ccc2c(c1)OCO2)C1CC(c2ccccc2O)=NO1 (stereo not drawn)	inactive	19.9	
Cc1ccc(S(=O)(=O)CCN2CCN(c3ccccc3)CC2)cc1	inactive	-10.3	
CC(=O)Nc1ccc(S(=O)(=O)NCCC(=O)NCCCc2ccccc2)cc1	1.64 µM (active)	6.57	

Structure (SMILES)	Potency	cell number change [%]	lipid storage change, negative = inhibition
COc1cccc(/C=C/C(=O)OCC(=O)Nc2cc(C(F)(F)F)ccc2Cl)c1	inactive	1.22	
Cc1ccc(S(=O)(=O)N(CC(=O)N2CCC(C)CC2)c2cccc(C)c2)cc1	inactive		
CCC(=O)c1ccc(OCC(=O)OCC(=O)NC2CCCC2)cc1		-7.74	7.81% [at 0.0737 µM] (inactive)
O=C(Cc1cccs1)Nc1ccccc1F	inactive	10.1	
CCOC(=O)C1=C(C)Nc2ccccc2N=C1NC(=O)/C=C/c1ccc(OC)cc1OC	inactive	0.577	
Cc1ccc(CSCC(=O)N(C)CC(=O)Nc2ccc(Cl)c(Cl)c2)cc1	inactive	1.04	
Cc1ccc(S(=O)(=O)c2cc3c(=O)n4ccccc4nc3n(C3CCCC3)c2=N)cc1	inactive	-1.32	
CC(=O)c1cccc(NS(=O)(=O)c2ccc(N/C=C/C(=O)c3ccc(F)cc3)cc2)c1	inactive	-28.4	
COC(=O)C1=C(C)N=C2SC(C#N)=C(N)N2C1c1ccc(OC)cc1 (stereo not drawn)	11.6 µM (active)	-10.8	
COc1ccc(O)c(-c2cc(-c3ccccc3Cl)[nH]n2)c1	3.66 µM (active)	-20.4	
Cc1c(C)c2ccc(OCC(=O)Nc3ccccn3)c(C)c2oc1=O	inactive	15.9	
CC1CCCCN1C(=O)Cn1c(=O)n(CCC(=O)NCc2ccco2)c(=O)c2sccc21 (stereo not drawn)	inactive	-5.81	
COc1ccc(Nc2ccc([N+](=O)[O-])cn2)cc1	inactive	13.2	
O=C(CCN1C(=O)/C(=C/c2cccs2)SC1=S)Nc1ccccc1O	3.66 µM (active)	13.5	
COC(=O)CCN(C(=O)c1cccc(OC(C)=O)c1)c1ccccn1	25.9 µM (active)	-22.7	
Cc1ccn(CC(=O)N2CCCC(N3CCN(Cc4ccc5c(c4)OCO5)CC3)C2)n1 (stereo not drawn)	inactive	8.09	
COc1ccc(OC)c(CNC(=O)C2CCC(=O)N(CCCN3CCCC3=O)C2)c1 (stereo not drawn)	inactive	15.9	
CCN(c1ccccc1)S(=O)(=O)c1cc2c(cc1C)n(C)c(=O)c(=O)n2C	8.2 µM (active)	-9.51	
CCOC(=O)C1(Cc2cccc(OC)c2)CCN(Cc2cc(OC)ccc2OC)CC1	inactive	-22.3	
Cc1ccc2ncnc(Nc3ccccc3)c2c1	inactive	-8.5	
CN(Cc1c(C(=O)N/N=C/c2ccc(O)cc2)nnn1-c1nonc1N)c1ccccc1	inactive	-9.24	
